# Data as given in paper PMC7862700, “An all-to-all approach to the identification of sequence-specific readers for epigenetic DNA modifications on cytosine”.
# Legend:
# Assay in all cases: DAPPL (digital affinity profiling via proximity ligation, sequencing); 10 mM Tris-HCl pH 7.5, 50 mM NaCl, 1 mM DTT, 4% glycerol, room temperature, 30 min; GST-TFs on glutathione beads, 16-mer random dsDNA library, 0.1% formaldehyde crosslink after washing; high values mean tight binding
# FEV = biological target: T1, FEV (Homo sapiens, UniProt Q99581 1-238); settings: protein: recombinant; tags: N-terminal GST; dsDNA, one strand shown
# T1 sequence: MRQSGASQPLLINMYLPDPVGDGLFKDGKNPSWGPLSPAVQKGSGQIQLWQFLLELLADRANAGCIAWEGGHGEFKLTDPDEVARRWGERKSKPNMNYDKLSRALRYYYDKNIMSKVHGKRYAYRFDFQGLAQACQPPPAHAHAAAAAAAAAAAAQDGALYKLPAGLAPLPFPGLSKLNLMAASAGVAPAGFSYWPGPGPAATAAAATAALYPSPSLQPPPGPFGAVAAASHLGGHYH
# How it was run: (§1)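 Yeast served to express human transcription factors as GST fusions, which were then captured on glutathione beads and labelled with DNA barcodes. Pooled with a tag-only sample, they were incubated with 200 nmole of a 16-mer random double-stranded DNA library for 30 min at room temperature in Tris/NaCl/DTT/glycerol buffer, washed, crosslinked with 0.1% formaldehyde, ligated by proximity, amplified by PCR and sequenced. Dividing each hexamer's read frequency for a factor by its frequency for the tag-only sample gives the binding signal.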
# ETV5 = ETV5 (Homo sapiens, UniProt P41161 1-510); settings: protein: recombinant; tags: N-terminal GST; dsDNA, one strand shown
# How it was run: as §1
# HSF1 = HSF1 (Homo sapiens, UniProt Q00613 1-529); settings: protein: recombinant; tags: N-terminal GST; chain copies: 3; dsDNA, one strand shown
# How it was run: as §1
# SPIC = biological target: T2, SPIC (Homo sapiens, UniProt Q8N5J4 1-248); settings: protein: recombinant; tags: N-terminal GST; dsDNA, one strand shown
# T2 sequence: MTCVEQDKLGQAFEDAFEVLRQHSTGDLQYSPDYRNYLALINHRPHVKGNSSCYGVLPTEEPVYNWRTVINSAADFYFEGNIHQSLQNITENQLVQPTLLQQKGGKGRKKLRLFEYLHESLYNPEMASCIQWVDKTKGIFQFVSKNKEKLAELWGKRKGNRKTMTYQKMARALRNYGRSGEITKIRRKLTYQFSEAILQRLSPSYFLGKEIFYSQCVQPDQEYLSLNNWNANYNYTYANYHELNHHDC
# How it was run: as §1
# ELF4 = ELF4 (Homo sapiens, UniProt Q99607 1-663); settings: protein: recombinant; tags: N-terminal GST; dsDNA, one strand shown
# How it was run: as §1
# ELK4 = biological target: T3, ELK4 (Homo sapiens, UniProt P28324-2 1-405); settings: protein: recombinant; tags: N-terminal GST; dsDNA, one strand shown
# T3 sequence: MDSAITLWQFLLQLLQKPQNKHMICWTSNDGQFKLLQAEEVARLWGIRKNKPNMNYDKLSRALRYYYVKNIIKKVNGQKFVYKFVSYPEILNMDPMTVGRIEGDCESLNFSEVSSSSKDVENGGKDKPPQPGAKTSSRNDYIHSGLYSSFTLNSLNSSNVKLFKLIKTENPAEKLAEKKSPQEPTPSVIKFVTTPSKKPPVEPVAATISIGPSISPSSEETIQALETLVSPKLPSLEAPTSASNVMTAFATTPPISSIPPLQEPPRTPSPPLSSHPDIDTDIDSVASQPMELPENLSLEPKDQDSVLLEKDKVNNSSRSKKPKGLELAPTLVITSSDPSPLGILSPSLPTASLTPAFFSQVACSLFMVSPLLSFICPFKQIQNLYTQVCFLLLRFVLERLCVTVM
# How it was run: as §1
# ETV2 = biological target: T4, ETV2 (Homo sapiens, UniProt O00321 1-342); settings: protein: recombinant; tags: N-terminal GST; dsDNA, one strand shown
# T4 sequence: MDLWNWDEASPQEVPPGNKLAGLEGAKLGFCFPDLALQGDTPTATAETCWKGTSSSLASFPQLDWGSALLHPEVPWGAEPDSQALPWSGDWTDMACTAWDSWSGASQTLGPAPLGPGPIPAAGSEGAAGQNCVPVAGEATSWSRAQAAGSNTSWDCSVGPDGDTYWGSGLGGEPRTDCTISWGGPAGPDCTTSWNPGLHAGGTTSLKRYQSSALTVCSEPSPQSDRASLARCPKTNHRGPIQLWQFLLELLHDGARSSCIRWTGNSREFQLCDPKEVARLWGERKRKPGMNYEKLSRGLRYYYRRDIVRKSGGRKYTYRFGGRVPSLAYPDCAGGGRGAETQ
# How it was run: as §1
# ELF3 = biological target: T5, ELF3 (Homo sapiens, UniProt P78545 1-371); settings: protein: recombinant; tags: N-terminal GST; dsDNA, one strand shown
# T5 sequence: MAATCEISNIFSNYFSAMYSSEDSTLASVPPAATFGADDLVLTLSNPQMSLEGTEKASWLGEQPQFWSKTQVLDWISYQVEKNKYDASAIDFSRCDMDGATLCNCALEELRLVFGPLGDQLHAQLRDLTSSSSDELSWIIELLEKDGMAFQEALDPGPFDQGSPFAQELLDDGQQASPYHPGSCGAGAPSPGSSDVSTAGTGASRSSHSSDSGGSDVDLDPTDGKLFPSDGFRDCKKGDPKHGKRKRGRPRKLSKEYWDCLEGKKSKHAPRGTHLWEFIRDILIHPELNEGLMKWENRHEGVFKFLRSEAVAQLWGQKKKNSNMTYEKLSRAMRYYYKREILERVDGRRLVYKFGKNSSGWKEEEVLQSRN
# How it was run: as §1
# CRX = CRX (Homo sapiens, UniProt O43186 1-299); settings: protein: recombinant; tags: N-terminal GST; dsDNA, one strand shown
# How it was run: as §1
# ETV1 = ETV1 (Homo sapiens, UniProt P50549 1-477); settings: protein: recombinant; tags: N-terminal GST; dsDNA, one strand shown
# How it was run: as §1
# ERF = biological target: T6, ERF (Homo sapiens, UniProt P50548 1-548); settings: protein: recombinant; tags: N-terminal GST; dsDNA, one strand shown
# T6 sequence: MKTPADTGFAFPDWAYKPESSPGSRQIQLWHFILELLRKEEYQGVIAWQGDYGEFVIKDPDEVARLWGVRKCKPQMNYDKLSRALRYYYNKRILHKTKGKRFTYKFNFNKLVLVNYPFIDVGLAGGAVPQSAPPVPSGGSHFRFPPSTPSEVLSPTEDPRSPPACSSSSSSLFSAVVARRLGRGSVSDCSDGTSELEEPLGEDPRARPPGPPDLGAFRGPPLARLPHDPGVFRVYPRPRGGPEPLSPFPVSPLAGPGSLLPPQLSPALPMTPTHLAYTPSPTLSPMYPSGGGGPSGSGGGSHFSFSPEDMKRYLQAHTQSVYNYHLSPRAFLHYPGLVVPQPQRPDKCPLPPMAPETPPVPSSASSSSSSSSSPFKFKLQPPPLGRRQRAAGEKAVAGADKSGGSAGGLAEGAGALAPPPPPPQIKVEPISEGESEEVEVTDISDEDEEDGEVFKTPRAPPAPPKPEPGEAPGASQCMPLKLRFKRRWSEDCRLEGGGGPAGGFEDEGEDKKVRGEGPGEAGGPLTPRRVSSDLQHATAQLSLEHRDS
# How it was run: as §1
# ETV3L = biological target: T7, ETV3L (Homo sapiens, UniProt Q6ZN32 1-361); settings: protein: recombinant; tags: N-terminal GST; dsDNA, one strand shown
# T7 sequence: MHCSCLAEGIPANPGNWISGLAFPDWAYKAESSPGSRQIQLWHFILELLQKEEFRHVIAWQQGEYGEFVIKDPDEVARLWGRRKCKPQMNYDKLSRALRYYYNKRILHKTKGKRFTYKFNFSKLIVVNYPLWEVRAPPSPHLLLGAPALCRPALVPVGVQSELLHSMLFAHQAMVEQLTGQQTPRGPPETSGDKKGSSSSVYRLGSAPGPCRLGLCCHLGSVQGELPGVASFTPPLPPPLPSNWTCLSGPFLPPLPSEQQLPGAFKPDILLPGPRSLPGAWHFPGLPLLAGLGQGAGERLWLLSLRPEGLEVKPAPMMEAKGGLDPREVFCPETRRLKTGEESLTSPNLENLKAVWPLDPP
# How it was run: as §1
# ETS2 = biological target: T8, ETS2 (Homo sapiens, UniProt P15036 1-469); settings: protein: recombinant; tags: N-terminal GST; dsDNA, one strand shown
# T8 sequence: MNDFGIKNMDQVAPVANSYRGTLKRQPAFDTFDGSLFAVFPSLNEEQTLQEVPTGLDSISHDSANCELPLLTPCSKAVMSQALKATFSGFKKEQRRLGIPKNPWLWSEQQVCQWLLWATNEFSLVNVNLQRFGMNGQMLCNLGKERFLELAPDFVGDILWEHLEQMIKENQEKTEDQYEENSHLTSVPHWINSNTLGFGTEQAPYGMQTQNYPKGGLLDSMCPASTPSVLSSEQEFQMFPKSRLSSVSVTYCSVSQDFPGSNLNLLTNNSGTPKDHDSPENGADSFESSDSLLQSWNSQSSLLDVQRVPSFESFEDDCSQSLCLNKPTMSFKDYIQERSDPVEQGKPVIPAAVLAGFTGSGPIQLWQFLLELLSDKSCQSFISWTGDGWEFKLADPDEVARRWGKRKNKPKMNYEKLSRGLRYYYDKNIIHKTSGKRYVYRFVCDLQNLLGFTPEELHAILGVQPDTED
# How it was run: as §1
# SPDEF = biological target: T9, SPDEF (Homo sapiens, UniProt O95238 1-335); settings: protein: recombinant; tags: N-terminal GST; dsDNA, one strand shown
# T9 sequence: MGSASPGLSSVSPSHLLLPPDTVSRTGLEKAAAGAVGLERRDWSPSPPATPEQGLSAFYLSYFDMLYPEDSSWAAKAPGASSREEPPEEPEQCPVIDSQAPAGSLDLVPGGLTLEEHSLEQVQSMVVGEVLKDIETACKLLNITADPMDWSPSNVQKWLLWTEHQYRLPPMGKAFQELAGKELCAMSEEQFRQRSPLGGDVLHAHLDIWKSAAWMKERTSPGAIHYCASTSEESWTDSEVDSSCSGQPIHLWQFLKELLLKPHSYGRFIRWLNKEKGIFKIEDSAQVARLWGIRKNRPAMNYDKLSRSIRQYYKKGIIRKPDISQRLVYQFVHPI
# How it was run: as §1
# ETV7 = biological target: T10, ETV7 (Homo sapiens, UniProt Q9Y603 1-341); settings: protein: recombinant; tags: N-terminal GST; dsDNA, one strand shown
# T10 sequence: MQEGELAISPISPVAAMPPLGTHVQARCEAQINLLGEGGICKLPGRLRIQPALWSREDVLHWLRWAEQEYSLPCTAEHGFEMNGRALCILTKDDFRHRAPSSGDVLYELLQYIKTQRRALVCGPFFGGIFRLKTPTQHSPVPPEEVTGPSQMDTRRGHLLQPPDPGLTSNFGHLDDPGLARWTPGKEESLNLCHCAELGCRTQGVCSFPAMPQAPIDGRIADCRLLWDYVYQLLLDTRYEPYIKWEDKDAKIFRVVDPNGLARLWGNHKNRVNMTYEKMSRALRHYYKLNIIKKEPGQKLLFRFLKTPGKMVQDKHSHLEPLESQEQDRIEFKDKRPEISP
# How it was run: as §1
# ELF5 = biological target: T11, ELF5 (Homo sapiens, UniProt Q9UKW6-2 1-255); settings: protein: recombinant; tags: N-terminal GST; dsDNA, one strand shown
# T11 sequence: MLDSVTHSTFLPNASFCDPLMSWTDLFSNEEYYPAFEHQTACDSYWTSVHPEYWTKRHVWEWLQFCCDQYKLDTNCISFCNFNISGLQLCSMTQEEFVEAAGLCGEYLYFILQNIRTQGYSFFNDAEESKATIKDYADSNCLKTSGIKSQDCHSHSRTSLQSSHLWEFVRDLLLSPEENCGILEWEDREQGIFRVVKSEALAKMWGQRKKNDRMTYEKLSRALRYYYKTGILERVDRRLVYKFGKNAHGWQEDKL
# How it was run: as §1
# ETV3 = biological target: T12, ETV3 (Homo sapiens, UniProt P41162-2 1-143); settings: protein: recombinant; tags: N-terminal GST; dsDNA, one strand shown
# T12 sequence: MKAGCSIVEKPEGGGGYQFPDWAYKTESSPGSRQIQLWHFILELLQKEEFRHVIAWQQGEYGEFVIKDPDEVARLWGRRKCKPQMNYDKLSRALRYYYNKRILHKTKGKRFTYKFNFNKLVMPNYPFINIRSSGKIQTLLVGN
# How it was run: as §1
# ETV6 = ETV6 (Homo sapiens, UniProt P41212 1-452); settings: protein: recombinant; tags: N-terminal GST; dsDNA, one strand shown
# How it was run: as §1
# Sequence of ETV5 (P41161 whole entry): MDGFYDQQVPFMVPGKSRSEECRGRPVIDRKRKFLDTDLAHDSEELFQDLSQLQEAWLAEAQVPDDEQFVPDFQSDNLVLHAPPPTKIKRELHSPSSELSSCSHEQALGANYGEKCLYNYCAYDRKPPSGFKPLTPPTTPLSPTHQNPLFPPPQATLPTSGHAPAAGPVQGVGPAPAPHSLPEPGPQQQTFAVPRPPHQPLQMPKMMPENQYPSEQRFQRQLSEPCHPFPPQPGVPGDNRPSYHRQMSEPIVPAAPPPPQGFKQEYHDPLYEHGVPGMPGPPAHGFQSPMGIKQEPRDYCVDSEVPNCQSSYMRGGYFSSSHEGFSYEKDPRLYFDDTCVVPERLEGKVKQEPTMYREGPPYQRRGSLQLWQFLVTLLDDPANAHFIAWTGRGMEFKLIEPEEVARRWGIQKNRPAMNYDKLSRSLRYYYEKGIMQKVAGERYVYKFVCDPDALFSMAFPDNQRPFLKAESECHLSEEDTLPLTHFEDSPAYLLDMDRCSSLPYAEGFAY
# Sequence of ETV6 (P41212 whole entry): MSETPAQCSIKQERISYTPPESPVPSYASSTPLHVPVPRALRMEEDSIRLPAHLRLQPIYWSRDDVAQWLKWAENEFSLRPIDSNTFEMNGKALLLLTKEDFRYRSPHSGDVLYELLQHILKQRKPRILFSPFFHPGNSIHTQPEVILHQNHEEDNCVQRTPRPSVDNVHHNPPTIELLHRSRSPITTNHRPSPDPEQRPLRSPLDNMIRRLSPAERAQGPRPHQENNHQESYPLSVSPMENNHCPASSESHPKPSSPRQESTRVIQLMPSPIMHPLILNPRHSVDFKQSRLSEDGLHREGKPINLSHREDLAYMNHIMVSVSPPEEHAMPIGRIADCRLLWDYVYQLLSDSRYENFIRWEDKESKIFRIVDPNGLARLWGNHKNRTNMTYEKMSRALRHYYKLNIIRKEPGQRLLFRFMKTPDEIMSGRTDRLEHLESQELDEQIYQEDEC
# Sequence of HSF1 (Q00613 whole entry): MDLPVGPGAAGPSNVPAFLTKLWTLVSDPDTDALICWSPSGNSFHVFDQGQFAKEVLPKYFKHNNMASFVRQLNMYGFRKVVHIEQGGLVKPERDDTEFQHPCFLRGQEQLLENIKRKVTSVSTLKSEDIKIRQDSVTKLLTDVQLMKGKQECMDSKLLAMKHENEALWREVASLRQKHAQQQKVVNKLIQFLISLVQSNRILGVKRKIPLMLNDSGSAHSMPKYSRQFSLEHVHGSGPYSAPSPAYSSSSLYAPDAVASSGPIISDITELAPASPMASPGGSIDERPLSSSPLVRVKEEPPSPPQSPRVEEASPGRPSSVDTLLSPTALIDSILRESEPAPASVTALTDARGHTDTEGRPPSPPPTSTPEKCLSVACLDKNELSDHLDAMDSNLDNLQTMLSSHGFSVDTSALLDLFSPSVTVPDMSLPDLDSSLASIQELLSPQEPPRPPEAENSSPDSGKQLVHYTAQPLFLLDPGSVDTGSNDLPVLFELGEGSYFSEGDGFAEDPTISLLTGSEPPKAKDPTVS
# Sequence of CRX (O43186 whole entry): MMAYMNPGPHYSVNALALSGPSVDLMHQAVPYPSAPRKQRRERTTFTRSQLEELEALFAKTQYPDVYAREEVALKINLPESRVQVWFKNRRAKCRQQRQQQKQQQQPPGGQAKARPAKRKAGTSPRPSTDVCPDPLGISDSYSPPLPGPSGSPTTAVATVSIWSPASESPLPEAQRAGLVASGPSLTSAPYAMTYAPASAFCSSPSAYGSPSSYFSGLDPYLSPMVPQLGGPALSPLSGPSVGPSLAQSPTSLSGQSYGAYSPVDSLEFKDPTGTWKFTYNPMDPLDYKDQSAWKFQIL
# Sequence of ELF4 (Q99607 whole entry): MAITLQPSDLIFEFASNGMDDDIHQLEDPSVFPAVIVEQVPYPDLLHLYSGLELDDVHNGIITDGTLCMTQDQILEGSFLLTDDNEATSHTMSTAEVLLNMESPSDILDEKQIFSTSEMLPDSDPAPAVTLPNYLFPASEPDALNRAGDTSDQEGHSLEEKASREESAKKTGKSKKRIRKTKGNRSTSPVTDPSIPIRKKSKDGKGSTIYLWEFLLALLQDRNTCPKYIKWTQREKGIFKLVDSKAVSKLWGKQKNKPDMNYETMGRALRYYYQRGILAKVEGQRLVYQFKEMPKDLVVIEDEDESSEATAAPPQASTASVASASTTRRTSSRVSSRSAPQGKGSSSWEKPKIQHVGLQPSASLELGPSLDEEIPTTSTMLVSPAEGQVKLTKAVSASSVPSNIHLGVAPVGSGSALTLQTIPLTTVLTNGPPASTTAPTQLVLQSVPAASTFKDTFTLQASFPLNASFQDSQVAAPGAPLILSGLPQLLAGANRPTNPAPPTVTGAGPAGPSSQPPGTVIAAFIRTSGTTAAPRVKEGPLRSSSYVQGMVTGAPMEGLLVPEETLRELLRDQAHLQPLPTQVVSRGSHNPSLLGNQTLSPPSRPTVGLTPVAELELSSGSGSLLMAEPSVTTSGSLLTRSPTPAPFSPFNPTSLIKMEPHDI
# Sequence of ETV1 (P50549 whole entry): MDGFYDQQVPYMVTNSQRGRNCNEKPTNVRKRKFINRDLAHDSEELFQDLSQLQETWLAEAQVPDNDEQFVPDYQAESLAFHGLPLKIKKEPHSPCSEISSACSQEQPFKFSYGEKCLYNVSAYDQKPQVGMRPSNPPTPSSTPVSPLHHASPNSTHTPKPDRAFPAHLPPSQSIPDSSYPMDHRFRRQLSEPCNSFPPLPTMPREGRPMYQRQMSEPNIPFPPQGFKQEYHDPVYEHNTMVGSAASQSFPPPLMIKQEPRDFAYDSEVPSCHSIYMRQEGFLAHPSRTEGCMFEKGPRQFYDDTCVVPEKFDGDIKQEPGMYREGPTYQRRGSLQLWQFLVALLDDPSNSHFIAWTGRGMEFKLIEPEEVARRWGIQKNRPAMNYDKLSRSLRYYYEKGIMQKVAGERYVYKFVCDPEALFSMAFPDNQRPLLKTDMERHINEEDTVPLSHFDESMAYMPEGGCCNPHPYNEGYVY
sequence,measurement,setting,value
TCCGAT,binding signal,FEV,"1.41 fold enrichment (6-mer frequency, TF over GST control)"
same,binding signal,ETV5,"1.3 fold enrichment (6-mer frequency, TF over GST control)"
same,binding signal,HSF1,"1.42 fold enrichment (6-mer frequency, TF over GST control)"
same,binding signal,SPIC,"1.25 fold enrichment (6-mer frequency, TF over GST control)"
same,binding signal,ELF4,"1.22 fold enrichment (6-mer frequency, TF over GST control)"
same,binding signal,ELK4,"1.25 fold enrichment (6-mer frequency, TF over GST control)"
same,binding signal,ETV2,"1.15 fold enrichment (6-mer frequency, TF over GST control)"
same,binding signal,ELF3,"1.23 fold enrichment (6-mer frequency, TF over GST control)"
same,binding signal,CRX,"1.94 fold enrichment (6-mer frequency, TF over GST control)"
same,binding signal,ETV1,"1.3 fold enrichment (6-mer frequency, TF over GST control)"
same,binding signal,ERF,"1.25 fold enrichment (6-mer frequency, TF over GST control)"
same,binding signal,ETV3L,"1.22 fold enrichment (6-mer frequency, TF over GST control)"
same,binding signal,ETS2,"1.28 fold enrichment (6-mer frequency, TF over GST control)"
same,binding signal,SPDEF,"1.34 fold enrichment (6-mer frequency, TF over GST control)"
same,binding signal,ETV7,"1.27 fold enrichment (6-mer frequency, TF over GST control)"
same,binding signal,ELF5,"1.27 fold enrichment (6-mer frequency, TF over GST control)"
same,binding signal,ETV3,"1.35 fold enrichment (6-mer frequency, TF over GST control)"
same,binding signal,ETV6,"1.39 fold enrichment (6-mer frequency, TF over GST control)"
